RORgamma inh: blocks mouse ROR gamma transcriptional activity; P51450; Drosophila S2 Gal4-RORgamma UAS-luciferase reporter, 20 h; Potency, µM (titrated, usually from 53.6 µM), inactives show top-dose activity change, negative = inhibition, usual class: inhibitors; 310,000 compounds, 5.4% hits; AID 2551; also: nearly all actives have a fitted effect of over 60% in size
Target sequence (P51450 whole entry, looked up, the tested form may be a part): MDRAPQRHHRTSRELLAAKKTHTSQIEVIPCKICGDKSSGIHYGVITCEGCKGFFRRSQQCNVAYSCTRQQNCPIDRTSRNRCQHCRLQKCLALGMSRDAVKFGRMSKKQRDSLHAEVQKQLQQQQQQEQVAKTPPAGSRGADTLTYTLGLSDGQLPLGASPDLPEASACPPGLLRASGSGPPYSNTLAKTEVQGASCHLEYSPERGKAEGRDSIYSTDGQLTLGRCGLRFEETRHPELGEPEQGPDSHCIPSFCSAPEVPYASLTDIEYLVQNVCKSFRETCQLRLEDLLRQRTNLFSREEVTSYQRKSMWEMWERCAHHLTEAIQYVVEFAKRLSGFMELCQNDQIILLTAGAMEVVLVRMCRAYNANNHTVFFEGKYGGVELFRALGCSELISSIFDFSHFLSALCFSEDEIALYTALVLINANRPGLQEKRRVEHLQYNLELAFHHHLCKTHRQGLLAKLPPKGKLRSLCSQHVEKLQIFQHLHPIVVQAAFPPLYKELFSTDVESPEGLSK
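Read-out: Photinus luciferase luminescence; inhibitors lower reporter signal. Insect Schneider cells with Gal4-ROR gamma fusion under metallothionein promoter, UAS reporter; 700 uM final copper sulfate induction, 20 hr, ambient temperature.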
DT40 TDP1 CPT: DT40-hTDP1 cell growth loss with CPT. chicken DT40 Tdp1-/-;hTDP1 cells + 20 nM CPT, ATP luminescence, 48 h. 420,000 compounds, 12% hits. Potency, µM (series often up to 46.2 µM), without a hit: at the top dose activity change, negative = growth inhibition, actives largely listed as inhibitors; also: nearly all actives have a fitted effect of over 55% in size
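Chicken DT40 Tdp1-/- cells stably complemented with human TDP1 were seeded at 400 cells/well in medium containing 20 nM camptothecin, exposed to pin-transferred compounds, and grown at 37 °C for at least 48 hr. Viability was read as ATP luminescence.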
DT40 TDP1 no CPT: qHTS for Inhibitors of human tyrosyl-DNA phosphodiesterase 1 (TDP1): qHTS in cells in absence of CPT | DT40 Tdp1-/- hTDP1 cells, no CPT, ATP luminescence, 48 h | Potency, µM (doses to about 46.2 µM), inactives show top-dose activity change, negative = growth inhibition, most hits filed as inhibitors | 420,000 compounds, 15% hits | AID 686978, 2013; also: nearly all actives have a fitted effect of over 55% in size
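Luminescent ATP content (CellTiter-Glo) served as the growth readout. Knockout chicken DT40 cells expressing human TDP1 were exposed to compounds without camptothecin for a minimum 48 hr at 37 °C.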
TDP1 inh: inhibitors of human tyrosyl-DNA phosphodiesterase TDP1 | 350,000 compounds, 0.28% hits | recombinant TDP1, AlphaScreen DNA substrate cleavage | Potency, µM (highest dose often 130 µM), inactives show at the top dose activity change, negative = inhibition, most hits filed as inhibitors | Q9NUW8; also: nearly all actives have a fitted effect of over 40% in size
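Tdp1 1 nM final; 15 min RT w/ cpd; substrate 15 nM, 5 min; beads 10 ug/ml, 10 min; AlphaScreen read. Neg ctrl: no enzyme.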
VP16 counter: inhibits Gal4-VP16 luciferase reporter, ROR gamma counter-screen. Drosophila S2 Gal4-VP16 UAS-luciferase, luminescence, 20 h. 310,000 compounds, 3.5% hits. AID 2546. Potency, µM (top dose mostly 53.6 µM), inactives show at the highest dose activity, negative = inhibition, actives largely listed as inhibitors;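 also: Gal4-VP16 expression switched on by copper sulfate through the metallothionein promoter; nearly all actives have a fitted effect of over 50% in size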
* marks the source's active call; other numbers are inactive results; [ ] = another dose, or the depositor's remark. Shown are actives, neighbours in structure and some others; about 19% of the full set was active somewhere. Calls follow the shape of the dose curve; as a rule, active = well fitted curve in the direction sought with a large enough effect; inconclusive = small, poorly fitted or top-dose-only effect, or another doubt; inactive = no such curve, though single readings can be large; an effect the other way counts as inactive or inconclusive. % is scaled to controls: 0 for no effect and ±100 for the full control effect; potency is read from the fitted curve at half-maximal effect.

`CCc1nc2c(OCc3ccc(F)cc3)cccn2c1N(C)C(=O)COc1ccccc1` gave DT40 TDP1 CPT 20.6µM* and DT40 TDP1 no CPT inconclusive.
`Cc1ccc(NS(=O)(=O)c2ccc3c(c2)c(=O)n(C)c(=O)n3C)cc1F` gave RORgamma inh 2.8%, DT40 TDP1 CPT 14.6µM*, DT40 TDP1 no CPT 16.4µM*, TDP1 inh 8.0% and VP16 counter -3.1%.
`CCN(CC)c1ccc(NC(=O)c2cccc(OC)c2)c(C)c1` gave RORgamma inh -7.9%, DT40 TDP1 CPT 29.1µM*, DT40 TDP1 no CPT inconclusive, TDP1 inh 2.2% and VP16 counter 22.6%.
`S=c1nc(NCCc2ccccc2Cl)c2ccccc2[nH]1` gave RORgamma inh 1.58µM*, DT40 TDP1 CPT -27.7%, DT40 TDP1 no CPT 25.9µM* and VP16 counter 6.31µM*.
Screening COc1ccc([C@H]2CC(=O)C=C(c3ccc4cc[nH]c4c3)C2)cc1 returned DT40 TDP1 CPT 25.9µM*, DT40 TDP1 no CPT 23.1µM* and TDP1 inh -0.9%.
For CCCCCc1ccnc(CC(=O)c2ccc(OC)cc2)c1 the results were DT40 TDP1 CPT 8.2µM* and DT40 TDP1 no CPT 8.2µM*.
Screening COCCN(C(=O)COC(=O)c1ccc(C)o1)c1c(N)n(Cc2ccccc2)c(=O)[nH]c1=O returned DT40 TDP1 CPT -0.9%, DT40 TDP1 no CPT -12.1% and TDP1 inh -6.6%.
`O=C1C2C3C=CC(C3)C2C(=O)N1CCc1ccccc1` (stereo not drawn) gave RORgamma inh 1.4%, DT40 TDP1 CPT -7.3%, DT40 TDP1 no CPT 0.2%, TDP1 inh -8.0% and VP16 counter -1.2%.
Cc1c(C(=O)c2ccccc2)oc2ccc3ccccc3c12 was read as RORgamma inh 1.2%, DT40 TDP1 CPT -22.8%, DT40 TDP1 no CPT inconclusive, TDP1 inh -6.8% and VP16 counter 7.4%.
`COc1ccccc1NC(=O)/C(=C\c1cccs1)NC(=O)c1ccco1` gave RORgamma inh 9.0%, DT40 TDP1 CPT 0.2%, DT40 TDP1 no CPT 20.1% and VP16 counter 1.8%.
Cc1ccc(C)c(NCCCCC(=O)O)c1 was read as DT40 TDP1 CPT 4.9% and DT40 TDP1 no CPT -7.6%.
Screening CCOc1ccc(C(=O)COC(=O)Cc2n[nH]c(=O)c3ccccc23)cc1 returned DT40 TDP1 CPT 0.92µM* and DT40 TDP1 no CPT 0.731µM*.
Screening Cn1c(=O)[nH]c(=O)c2c1nc([N+](=O)[O-])n2Cc1ccccc1 returned RORgamma inh 3.98µM*, DT40 TDP1 CPT 0.651µM*, DT40 TDP1 no CPT 1.03µM*, TDP1 inh 5.5% and VP16 counter 5.62µM*.
For Cn1c(=O)c2c(nc(NCCCO)n2Cc2cccc(Br)c2)n(C)c1=O the results were RORgamma inh 21.5%[0.365 µM], DT40 TDP1 CPT inconclusive, DT40 TDP1 no CPT inconclusive and TDP1 inh 3.3%.
CC(=O)Nc1ccc(NC(=O)c2ccc(COc3ccc(Cl)cc3Cl)o2)cc1 was read as DT40 TDP1 CPT 16.4µM*, DT40 TDP1 no CPT 16.4µM* and TDP1 inh 3.2%.
`O=S(=O)(Nc1cc(O)cc2cccnc12)c1ccc(Br)s1` gave RORgamma inh 7.94µM*, TDP1 inh 22.6% and VP16 counter 6.31µM*.
Screening Fc1ccccc1CNc1ncnc2sccc12 returned RORgamma inh inconclusive, DT40 TDP1 CPT 4.11µM*, DT40 TDP1 no CPT 8.2µM*, TDP1 inh -5.9% and VP16 counter inconclusive.
For Cc1cc2nnc(SCC(=O)Nc3ccc(Cl)cc3)n2c(N)n1 the results were RORgamma inh 3.6%, DT40 TDP1 CPT 0.8%, DT40 TDP1 no CPT -10.9%, TDP1 inh 11.9% and VP16 counter 3.0%.
Screening O=C(O)CC1(CC(=O)Nc2cc(C(F)(F)F)cc(C(F)(F)F)c2)CCCCC1 returned RORgamma inh 5.2%, DT40 TDP1 CPT -8.2%, DT40 TDP1 no CPT -27.6% and VP16 counter -2.9%.
O=C(CSc1nc(-c2cccs2)cc(C(F)(F)F)n1)Nc1cc(OCC(F)(F)C(F)F)cc([N+](=O)[O-])c1 was read as RORgamma inh 26.1%, DT40 TDP1 CPT 8.2µM*, DT40 TDP1 no CPT 11.6µM*, TDP1 inh -5.3% and VP16 counter -28.2%.
For CC(C)COc1cccc(C(=O)N(C)CC(=O)Nc2cccc3ccccc23)c1 the results were DT40 TDP1 CPT 18.4µM*, DT40 TDP1 no CPT 18.4µM* and TDP1 inh -0.6%.
`Nc1c2c(=O)oc(-c3ccccc3)cc2nn1-c1ccccc1` gave RORgamma inh 4.8%, DT40 TDP1 CPT 25.9µM*, DT40 TDP1 no CPT inconclusive, TDP1 inh 1.0% and VP16 counter 13.3%.
For O=C(NNC1=Nc2cc([N+](=O)[O-])ccc2OC1)c1ccccc1Cl the results were RORgamma inh 1µM*, DT40 TDP1 CPT inconclusive, DT40 TDP1 no CPT inconclusive, TDP1 inh 5.5% and VP16 counter -19.3%.
CC1CCCCC1NC(=O)NC(=O)COC(=O)c1nccnc1N (stereo not drawn) was read as DT40 TDP1 CPT -12.1%, DT40 TDP1 no CPT -1.4% and TDP1 inh 0.4%.
`Cc1nc(SCc2ccc(OCCC(C)C)cc2)n[nH]1` gave RORgamma inh -26.3%, DT40 TDP1 CPT 14.6µM*, DT40 TDP1 no CPT inconclusive, TDP1 inh -1.8% and VP16 counter inconclusive.
`COc1ccc(NC(=O)c2ccc(COc3ccccc3)o2)cc1` gave RORgamma inh 28.8%, DT40 TDP1 CPT inconclusive, DT40 TDP1 no CPT inconclusive, TDP1 inh 0.0% and VP16 counter 9.0%.
N#C/C(=C/c1ccc(Sc2nc3ccccc3[nH]2)o1)c1cccc(F)c1 was read as RORgamma inh inconclusive, DT40 TDP1 CPT 20.6µM*, DT40 TDP1 no CPT inconclusive, TDP1 inh -3.5% and VP16 counter inconclusive.
For O=C(Nc1nc2ccc(Cl)cc2s1)c1cccc(N2C(=O)CCC2=O)c1 the results were DT40 TDP1 CPT -3.5%, DT40 TDP1 no CPT -16.5% and TDP1 inh 4.4%.
For COC(=O)CCC(=O)N(C)CC1CCCN(CCc2cccc(C(F)(F)F)c2)C1 (stereo not drawn) the results were RORgamma inh -2.5%, DT40 TDP1 CPT -2.7%, DT40 TDP1 no CPT 2.0% and VP16 counter -11.8%.

High-throughput results: PubChem, National Center for Advancing Translational Sciences (NCATS)
